# GPR151 ag – activators of human GPR151, primary screen, cell-based, PathHunter beta-arrestin, luminescence. activation, % at 11.2 µM. PathHunter beta-arrestin GPR151 cells. actives 1% (n = 650,000). AID 1508602, 2020. G-protein coupled receptor 151 (Homo sapiens), Q8TDV0; in the data active means activation above about 4.9%;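 further: 0% = median of compound wells and 100% = cells with positive control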
# TEAD-YAP inh – TEAD-YAP interaction inhibition, primary screen, TEAD-YAP interaction inhibitor project, luminescence, HEK-TIYL cells. TEAD-Gal4/YAP UAS-luciferase luminescence. inhibition, % at 9.12 µM. actives 1.4% (n = 640,000). AID 1259422, 2018; in the data active means inhibition above about 32%;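 further: 0% = median of test compound wells and 100% = reference inhibitor wells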
# MITF inh – MITF inhibitors, primary screen, biochemical, AlphaScreen, human; Microphthalmia-associated transcription factor (Homo sapiens), O75030; AlphaScreen MITF homodimerization, bead proximity signal; inhibition, % at 2.6 µM; actives 0.91% (n = 650,000); in the data active means inhibition above about 50%;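 further: 0% = vehicle wells with protein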
# FBW7 act – FBW7 E3 ligase activators, primary screen, biochemical, AlphaScreen, human; F-box/WD repeat-containing protein 7 (Homo sapiens), Q969H0; AlphaScreen FBW7–phospho-cyclin E peptide binding, activator screen; normalized activity (activation), % at 26.1 µM; actives 0.13% (n = 650,000); AID 1259310, 2017; in the data active means normalized activity above about 1.9%;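 further: purified mutant Fbw7 with reduced substrate affinity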
# * = called active by the depositor. An excerpt weighted towards active compounds, which were near 3.4% of everything screened.
SMILES,GPR151 ag,TEAD-YAP inh,MITF inh,FBW7 act
OC[C@H]1O[C@@H](n2cnc3c(NCc4ccco4)ncnc32)[C@H](O)[C@@H]1O,0.8,73.7*,0.1,-0.1
CCN(CC)CCNc1ccc(CO)c2sc3ccccc3c(=O)c12,2.2,34.0*,11.9,-0.3
CC(C)(C)C1CCc2c(sc3nc(CCC(=O)N4CCN(c5ccc(F)cc5)CC4)[nH]c(=O)c23)C1 (configuration not stated),-1.4,51.6*,-4.2,0.6
CCc1cccc(C)c1NC(=S)N(CCN1CCCCCC1)Cc1ccco1,-1.6,6.8,7.1,3.2*
COC(=O)Cn1c(O)c(N=NC(=O)c2ccc(/C=N/O)nc2)c2ccccc21,-0.6,0.9,19.1,0.0
CCN1CCN(c2cc(C)c3cc(NC(=O)/C=C/c4ccc(OC)cc4)ccc3n2)CC1,0.4,-1.7,2.3,0.1
COc1ccc(/C=C/C(=O)Nc2ccc3nc(N4CCCCC4)cc(C)c3c2)cc1,3.8,-0.3,5.4,0.1
O=C(NC1CCCC1)c1cc(-c2cccc(O)c2)on1,-0.2,70.2*,-4.4,-0.1
COc1ccc(OC)c(CNc2ncc(-c3ccc(Br)cc3)n2C)c1,-0.4,2.8,34.8,0.2
Cc1cccc(NC(=O)C2(S(=O)(=O)c3ccc(Cl)cc3)CC2)c1,-0.7,-8.8,-8.1,4.7*
CCC(=O)Nc1cc(C)nn1-c1nc(-c2ccccc2)cs1,-0.4,-4.3,12.9,0.7
Cc1cccc(N2CCN(C(=O)c3cccc(N4CCCC4=O)c3)C(C)C2)c1 (configuration not stated),-0.6,57.7*,1.6,0.0
CCOC(=O)C1=C(C)NC(=O)NC1c1ccc(-c2ccccc2[N+](=O)[O-])o1 (configuration not stated),-1.4,2.0,8.9,0.1
Brc1cccc(/C=N/n2cnnc2)c1,0.0,91.2*,13.1,0.0
O=c1[nH]c(=O)n(-c2ccccc2Cl)c(O)c1/C=C1\C=CC=N1,-1.2,61.4*,11.0,-0.2
COc1cccc(C(=O)Nc2ccc3c(c2)OCCO3)c1,-9.6,79.0*,13.0,0.0
c1ccc(Nc2ncn(-c3ccnc(Nc4ccc(N5CCOCC5)cc4)c3)n2)cc1,0.2,37.1*,5.4,0.0
Cc1nc2ccccc2n1CC(=O)Nc1cc(Cl)cc(Cl)c1,2.4,10.6,6.5,-0.3
COCCNC(=O)CSCc1nc(-c2ccccc2F)oc1C,-0.8,-9.1,10.0,-0.2
CC(=O)N/N=C/c1cc(C)n(-c2ccc(Cl)c(Cl)c2)c1C,0.9,3.0,5.3,0.1
COc1ccccc1N1CCN(CCCNC(=O)Nc2ccc(Br)cc2)CC1,-0.6,2.8,-12.1,2.9*
COc1ccc(-c2cc(-c3c(O)ccc4ccccc34)[nH]n2)cc1,2.3,88.6*,4.5,0.1
COc1cccc(C2C(C(=O)Nc3cccc(C)n3)=C(C)NC3=C2C(=O)CC(C)(C)C3)c1OC (configuration not stated),0.9,7.5,7.6,0.1
Cc1nccn1-c1cc(NCCNC(=O)Nc2ccc(F)c(Cl)c2)ncn1,-0.5,78.2*,2.8,0.0
CC1=C(c2ccc(C)cc2)S(=O)(=O)N=C1Nc1ccc(C)cc1,0.3,-75.6,-7.1,0.0
SMILES,GPR151 ag,TEAD-YAP inh,MITF inh,FBW7 act
O=C(CSc1cn(CCNC(=O)c2ccccc2)c2ccccc12)NCC1CCCO1 (configuration not stated),-0.2,-5.5,-18.2,0.1
O=C(NNC(=S)NCC1CCCO1)C(Sc1ccccc1)c1ccccc1 (configuration not stated),1.2,0.9,1.6,2.2*
O=S(=O)(NCC1CCCO1)c1ccc(-c2ccc(S(=O)(=O)NCC3CCCO3)cc2)cc1 (configuration not stated),-1.3,51.8*,12.7,0.8
Cc1ccc2nc(-c3ccc(OC(=O)c4cccc(I)c4)cc3)sc2c1,-1.8,84.4*,-4.5,-0.2
CCOC(=O)N1CCc2c(sc(NC(=O)CC)c2-c2nc3ccccc3s2)C1,-1.4,10.1,19.1,0.1
O=C(NC1CC1)c1ccc(-c2nc(NCCO)c3ncn(-c4ccccc4)c3n2)cc1,-0.1,67.8*,10.0,0.3
COc1ccc(CC(=O)Nc2cc(Nc3ccccc3-c3ncco3)c(C(F)(F)F)cn2)cc1,-0.7,53.7*,-13.6,-0.1
CC(C)N(CCNc1nc(Nc2nccc3ccccc23)nc2c1ncn2C(C)C)C(C)C,-0.8,50.2*,19.9,0.0
Cc1cccc(NC(=O)CSc2nc(C)cc(C(F)(F)F)c2C#N)n1,-1.7,87.7*,14.2,0.9
CC(=O)c1cc(C)ccc1OC(=O)c1ccc(F)cc1,-1.0,1.3,5.9,-0.2
COC(=O)COc1c(Cl)cc(C=O)cc1OC,0.2,2.9,10.4,0.1
